This note sets out measurements from PubChem BioAssay (NCATS).

Records with an inconclusive call do not appear. Unmarked numbers belong to inactive results. Calls follow the shape of the dose curve; as a rule, active = well fitted inhibition curve with a large enough effect; inconclusive = small, poorly fitted or top-dose-only effect; inactive = flat fitted curve, though single readings scatter.

This assay is described as follows: qHTS of Trypanosoma Brucei Inhibitors: LOPAC Validation (AID 624147). Also: 0% is about no effect. The following applies: purified enzyme assay, luminescence, 45 min; series mostly up to 57.5 µM; activity change, negative = inhibition: at the top concentration. The essentials: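 Glycolytic pyruvate kinase of T. brucei was incubated with substrate, test compound and 130 uM ADP for 45 minutes at room temperature. Luminescent Kinase-Glo Plus signal was measured after 10 minutes.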
On the technique in general: Quantitative high-throughput screening tests each substance at several concentrations.
With `NC(=O)c1ncn([C@@H]2O[C@H](CO)[C@@H](O)[C@H]2O)c1O`, the “activity change, negative = inhibition” value is -2.95%.

In the case of `CC(C)(C)c1ccc(C(=O)CCCN2CCC(OC(c3ccccc3)c3ccccc3)CC2)cc1`, the “activity change, negative = inhibition” value was -5.91%.

With `N[C@@H](COP(=O)(O)O)C(=O)O`, the “activity change, negative = inhibition” value was -11.1%.

For `CCN(CC)CC(=O)Nc1c(C)cccc1C`, the “activity change, negative = inhibition” value was -9.45%.

With `Cc1cccc(C)c1NC(=O)C(C)N` (stereo unspecified), the “activity change, negative = inhibition” value was -9.34%.

With `CSc1ccc(C(=O)c2[nH]c(=O)[nH]c2C)cc1`, the “activity change, negative = inhibition” value was 2.18%.

With `Brc1c(NC2=NCCN2)ccc2nccnc12`, the “activity change, negative = inhibition” value is -19%.

Turning to `CCC(=O)c1ccc2c(c1)N(CCCN(C)C)c1ccccc1S2`, the “activity change, negative = inhibition” value is 6.28%.

With `CCn1cc(C(=O)O)c(=O)c2cc3c(cc21)OCO3`, the “activity change, negative = inhibition” value was 2.3%.

Consider `CC(C)(C)NCC(O)c1cc(O)cc(O)c1` (stereo unspecified), for which the “activity change, negative = inhibition” value is -5.36%.

Turning to `CC(C(=O)O)c1ccc(CC2CCCC2=O)cc1` (stereo unspecified), the “activity change, negative = inhibition” value is -13.4%.

Regarding `NC(Cc1ccc(Cl)cc1)C(=O)O` (stereo unspecified), the “activity change, negative = inhibition” value was -3.93%.

Turning to `CCO/C([O-])=N/c1c[n+](N2CCOCC2)no1`, the “activity change, negative = inhibition” value was -8.85%.

As for `CC1=C(C)C(=O)C(CCCCC#CCCCC#CCO)=C(C)C1=O`, the “activity change, negative = inhibition” value is -9.72%.

Turning to `CCc1c(C)[nH]c2c1C(=O)C(CN1CCOCC1)CC2` (stereo unspecified), the “activity change, negative = inhibition” value was -10.3%.

Take `CCN(Cc1ccncc1)C(=O)C(CO)c1ccccc1` (stereo unspecified): the “activity change, negative = inhibition” value was -1.81%.

Take `C[C@H](CS)C(=O)N1CCC[C@H]1C(=O)O`: the “activity change, negative = inhibition” value was -8.97%.

On to `CC(N=C(NC#N)Nc1ccncc1)C(C)(C)C` (stereo unspecified), for which the “activity change, negative = inhibition” value is -7.91%.

With `COC(=O)C1=C(C)NC(C)=C(C(=O)OCCN(C)Cc2ccccc2)C1c1cccc([N+](=O)[O-])c1` (stereo unspecified), the “activity change, negative = inhibition” value is -7.4%.

Regarding `Cc1ccc(Cl)c(Nc2ccccc2C(=O)O)c1Cl`, the “activity change, negative = inhibition” value is -5.22%.

Take `FC(F)(F)c1ccccc1-n1ccnc1`: the “activity change, negative = inhibition” value is -5.78%.

`CNCCCN1c2ccccc2CCc2ccccc21`: the “activity change, negative = inhibition” value is -4.11%.

`CC(C)COCC(CN(Cc1ccccc1)c1ccccc1)N1CCCC1` (stereo unspecified): the “activity change, negative = inhibition” value was -1.71%.

On to `CCOC(=O)c1cnc2c(cnn2CC)c1NN=C(C)C`, for which the “activity change, negative = inhibition” value was -2.67%.

As to `CNC1(C)C2CCC(C2)C1(C)C` (stereo unspecified), the “activity change, negative = inhibition” value was -10.5%.

With `c1cc(CN2CCCCC2)cc(OCCCNc2nc3ccccc3s2)c1`, the “activity change, negative = inhibition” value was -12.1%.

Take `CCN1CCc2nc(N)oc2CC1`: the “activity change, negative = inhibition” value is -8.75%.

For `NC1=NCC2c3ccccc3Cc3ccccc3N12` (stereo unspecified), the “activity change, negative = inhibition” value is -10.7%.

Take `CNCCC(Oc1ccccc1OC)c1ccccc1` (stereo unspecified): the “activity change, negative = inhibition” value is -11.3%.

For `C[C@@H](O)[C@H]1C(=O)N2C(C(=O)O)=C(SCCN=CN)C[C@H]12`, the “activity change, negative = inhibition” value was -4.23%.

Take `COc1cc(C(=O)OCCCN2CCCN(CCCOC(=O)c3cc(OC)c(OC)c(OC)c3)CC2)cc(OC)c1OC`: the “activity change, negative = inhibition” value is -2.14%.

Turning to `C(=C\c1ccccc1)/CN1CCN(C(c2ccccc2)c2ccccc2)CC1`, the “activity change, negative = inhibition” value was -7.46%.

In the case of `O=C(CCNNC(=O)c1ccncc1)NCc1ccccc1`, the “activity change, negative = inhibition” value is -11.8%.

As for `CN(C)CCCN1c2ccccc2Sc2ccccc21`, the “activity change, negative = inhibition” value is -6.13%.

Turning to `C[C@]12CC[C@@H]3c4ccc(O)cc4C[C@@H](CCCCCCCCCS(=O)CCCC(F)(F)C(F)(F)F)[C@H]3[C@@H]1CC[C@@H]2O` (stereo partly specified), the “activity change, negative = inhibition” value is -6.26%.

With `c1cnc(N2CCN(Cc3ccc4c(c3)OCO4)CC2)nc1`, the “activity change, negative = inhibition” value is -3.97%.
